29 molecules from ChEMBL document CHEMBL3988442, “University of Dundee, Small-Polar-MMV Screening Library” (2021) can be followed below.

SMILES strings stand for the structures. About 1,200 (3.2%) of roughly 38,000 compounds showed an effect of 50% or more. The median lay at about -58%. This is one part of a sample in which strong results are shown more often than they occur.

In this assay the test system is Plasmodium falciparum. Put plainly: Calibr Malaria Delayed Death Assay SOP. The format is functional, organism-based. Also on record: scale not given: in the data most compounds retested in dose-response had high values. Particulars: concentration 4.99e-06 (unit not given; other assays of the set use mol/L).
With `CN(C)CC1(O)CCN(C(=O)c2cnc(-c3ccccn3)nc2)C1` (centres undefined), the “Percent Effect” value is on record as -83.84%.

As to `CN(C)CCN1CC2(CCCN(c3ncc(Cl)cc3F)C2)CCC1=O` (centres undefined), the “Percent Effect” value was determined as 82.66%.

Take `CCN1CC2(CC1=O)CN(C(=O)c1ccoc1)CCN(C(=O)N(C)C)C2` (centres undefined): the “Percent Effect” value is on record as -39.9%.

For the molecule `Cc1cc(CN2CCC(CNS(=O)(=O)c3ccc(C)s3)CC2)c(C)o1`, the “Percent Effect” value is 87.35%.

`O=C1CCCN1Cc1nnc2n1CCCN(C(=O)c1ccc[nH]1)C2`: the “Percent Effect” value was -52.27%.

Consider `CCc1cnc(N2C[C@@H]3[C@@H](C(=O)N(C)C)CCS(=O)(=O)[C@@H]3C2)nc1`, for which the “Percent Effect” value is -56.54%.

As to `CCOc1cccc(NC(=O)c2cc[nH]n2)n1`, the “Percent Effect” value amounted to -28.36%.

On to `CC(NC(=O)NCC1(c2ccc(Cl)cc2)CC1)c1nncn1C` (centres undefined), for which the “Percent Effect” value was -41.57%.

For the molecule `CS(=O)(=O)N1CCN(C(=O)c2cc(-c3ccc(Br)s3)n[nH]2)CC1`, the “Percent Effect” value is 2.289%.

`O=S(=O)(Cc1ccc(F)cc1)NCCc1nnc2n1CCC2`: the “Percent Effect” value is -62.4%.

Take `CN(C)C(=O)CN1CCC2(CCN(C(=O)N3CCCC3)CC2)C1=O`: the “Percent Effect” value is -157.2%.

Turning to `c1ccc(COC2CCN(Cc3cc4n(n3)CCCNC4)CC2)nc1`, the “Percent Effect” value was -20.17%.

For the molecule `CC1CCc2[nH]c(=O)c(C(=O)N3CCc4ccccc4C3)cc2C1` (centres undefined), the “Percent Effect” value is -106.2%.

Turning to `Cc1ccc(N2CCCC(c3[nH]ncc3-c3ccccc3)C2)nn1` (centres undefined), the “Percent Effect” value was 25.38%.

With `Cc1cnn(CCNCc2csc(COc3ccccc3)n2)c1`, the “Percent Effect” value came out at 42.25%.

In the case of `Cc1cnn(CCC(=O)N2CCCN(c3ccccc3C#N)CC2)c1`, the “Percent Effect” value is on record as -36.97%.

On to `COc1ccccc1CN(C)C(=O)CN1CC(n2nc(C)cc2C)C1`, for which the “Percent Effect” value was 77.58%.

On to `N#CC1(C(=O)N2CCOC(c3ccc(F)cc3)C2)CCCC1` (centres undefined), for which the “Percent Effect” value was -26.56%.

Take `N#Cc1cc(Br)ccc1NC1CCN(CC(N)=O)CC1`: the “Percent Effect” value is 19.71%.

As for `CO[C@H]1CO[C@@]2(CCCN(C(=O)C3CC=CC3)C2)C1`, the “Percent Effect” value was -81.44%.

Regarding `O=C(O)C(F)(F)F.O[C@@H]1CCN(CC2CCOC2)[C@H]1Cc1ccccc1` (some centres undefined), the “Percent Effect” value was -110.3%.

As to `NC(=O)c1ccc(CN2CCC(N3CCCCC3)CC2)cc1`, the “Percent Effect” value is recorded as -16.53%.

In the case of `COCC(C)NCc1nc(-c2ccc(C)cc2)c(-c2ccccn2)[nH]1` (centres undefined), the “Percent Effect” value is listed as 45.68%.

In the case of `Cc1cccc(NC(=O)c2ccc(OCc3nnnn3C)cc2)n1`, the “Percent Effect” value is reported as -114.2%.

Consider `COCCN1CCc2ncnc(OC(C)C)c2CC1.O=C(O)C(F)(F)F`, for which the “Percent Effect” value is given as -76.73%.

In the case of `COC(=O)c1cnn(-c2cc(Oc3cccc(C)c3)ncn2)c1N`, the “Percent Effect” value is given as -10.04%.

Consider `CN(Cc1cc2cc(F)ccc2[nH]1)C(=O)C1CC(=O)N(C2CC2)C1` (centres undefined), for which the “Percent Effect” value is -1.915%.

In the case of `CCCc1nnsc1C(=O)NCC(O)c1ccc(SC)cc1` (centres undefined), the “Percent Effect” value is -63.08%.

Turning to `Cc1csc(C(=O)N2CCCC(c3[nH]ncc3S(C)(=O)=O)C2)c1` (centres undefined), the “Percent Effect” value is given as -79.4%.
